Reference: PubChem BioAssay (NCATS)
Calls of active or inactive are those of the source. Calls follow the shape of the dose curve; as a rule, active = well fitted curve in the direction sought with a large enough effect; inconclusive = small, poorly fitted or top-dose-only effect, or effect the other way, or another doubt; inactive = no such curve, though single readings can be large or run the other way.

Target: Beta-2 adrenergic receptor (Homo sapiens) (UniProt P07550)
Test: qHTS validation assay of beta-arrestin-biased ligands of beta2-adrenergic receptor (AID 485366); also: 0% is about no effect
Conditions: cell-based beta-arrestin recruitment to ADRB2, qHTS; series mostly up to 46.1 µM; activation: at the top concentration
Text: NIH Molecular Libraries Probe Production Network [MLPCN]
NIH Chemical Genomics Center [NCGC]
PI: Bryan Roth and Bob Lefkowitz
The concept of biased agonism is an emerging concept of molecular pharmacology which proposes that seven transmembrane receptors (7TMRs) or G protein-coupled receptors (GPCRs), exist in multiple signaling conformations and complexes and that ligands (either agonists or antagonists) can induce signaling biased responses for distinct signal transduction cascades.
Furthermore, accumulating evidence over the last decade has drawn attention to a novel function of beta-arrestins as signal transducers that scaffold various signaling molecules upon activation of 7TMRs. […] This beta-arrestin-biased signaling presumably leads to distinct physiological outcomes from those by G protein activation.
Additionally, the active receptor conformations which […] on this beta-arrestin signaling are likely different from those activating G protein signaling
The goal of this screening project will be to discover and optimize novel beta-arrestin-biased ligands for beta2-AR signaling. A luminescent cell-based assay for beta2-AR-mediated agonism, known as the Tango assay, has been validated in which ligand binding of a recombinant beta2-AR and subsequent recruitment of a recombinant beta-arrestin lead to the release of the transcriptional activator tTA, which upregulates transcription of a tTA-responsive luciferase gene. […] Compounds were screened as a concentration-titration series that ranged from 46 microM to 0.6 nM.
NCGC Assay Protocol Summary:
Tango cells were dispensed into white, solid, tissue-culture-treated 1536-well plates at 1500 cells/well in DMEM, containing 1% fetal bovine serum (FBS). Then, 23 nL of compounds or DMSO were delivered to each well using a pin tool. Plates were incubated at 37 degrees C, 5% CO2 for 18 hr. Then 2.5 uL luminescent substrate mix (in-house prepared: 150 mM Tris-Cl, pH 7.6, 3 mM MgCl2, 1% Triton X-100, 5 mM DTT, 0.5 mM CoA, 0.15 mM ATP, 0.44 mM D-luciferin, final concentrations) was added to each well. Plates were then incubated for 15 minutes at room temperature, and subsequently measured on a ViewLux plate reader for luminescent signal using a clear filter with a 10 second exposure and 2x binning. The %Activity was determined from the corrected luminescence values.
Concentration-response curves were fitted to the signals arising from the resulting luminescence. The concentration-effect curves were then classified based on curve quality (r2), response magnitude and degree of measured activity, and compounds were subsequently categorized based on their curve class.
Keywords: biased agonism, beta2-AR, beta-arrestin, GPCR, 7TMR, Tango, luminescence, MLSMR, MLPCN, NIH Roadmap, qHTS, NCGC

Sequence of Beta-2 adrenergic receptor (Homo sapiens) (P07550 whole entry, looked up): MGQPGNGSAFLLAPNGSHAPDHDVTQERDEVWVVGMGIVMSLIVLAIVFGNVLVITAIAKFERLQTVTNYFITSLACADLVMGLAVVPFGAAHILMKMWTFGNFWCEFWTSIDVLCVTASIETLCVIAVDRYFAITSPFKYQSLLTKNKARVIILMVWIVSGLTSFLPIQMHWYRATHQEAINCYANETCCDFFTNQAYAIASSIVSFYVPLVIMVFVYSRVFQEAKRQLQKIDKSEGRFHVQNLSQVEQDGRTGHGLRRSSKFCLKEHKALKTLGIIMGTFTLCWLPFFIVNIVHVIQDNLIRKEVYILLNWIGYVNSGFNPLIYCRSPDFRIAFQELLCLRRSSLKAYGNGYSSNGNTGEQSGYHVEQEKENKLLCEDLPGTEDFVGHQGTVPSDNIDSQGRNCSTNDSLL

| Compound | activation |
| --- | --- |
| Oc1ccc(O)cc1 | 2.57% (inactive) |
| N[C@H](CO)C(=O)O | 0.488% (inactive) |
| COC(=O)[C@H]1[C@H]2C[C@H]3c4[nH]c5ccccc5c4CCN3C[C@H]2CC[C@@H]1O | 0.149% (inactive) |
| COc1cc2c(cc1O)CC[C@@H]1[C@@H]2CC[C@]2(C)[C@@H](O)CC[C@@H]12 | -0.128% (inactive) |
| CC(=O)O[C@H]1C[C@@H]2CC[C@@H]3[C@H](CC[C@@]4(C)[C@H]3C[C@H]([N+]3(C)CCCCC3)[C@@H]4OC(C)=O)[C@@]2(C)C[C@@H]1[N+]1(C)CCCCC1 | 1.99% (inactive) |
| CC1(C)CCC(NC(=O)[C@@H](N)CCC(=O)O)CC1 | -0.285% (inactive) |
| CN1C2CCC1CC(OC(=O)c1c[nH]c3ccccc13)C2 (stereo not drawn) | -0.0466% (inactive) |
| COc1cc(NS(C)(=O)=O)ccc1Nc1c2ccccc2nc2ccccc12 | 4.04% (inactive) |
| CCCn1c(=O)[nH]c(=O)c2[nH]cnc21 | -0.188% (inactive) |
| CCCC1O[C@@H]2C[C@H]3[C@@H]4CCC5=CC(=O)C=C[C@]5(C)[C@H]4[C@@H](O)C[C@]3(C)[C@]2(C(=O)CO)O1 (stereo partly drawn) | -0.267% (inactive) |
| CNCCC(Oc1ccccc1C)c1ccccc1 (stereo not drawn) | -0.0891% (inactive) |
| CC(C)C[C@H]1C(=O)N2CCC[C@H]2[C@]2(O)O[C@](NC(=O)[C@@H]3C=C4c5cccc6[nH]c(Br)c(c56)C[C@H]4N(C)C3)(C(C)C)C(=O)N12 | 0.956% (inactive) |
| CC[C@H](C)C(=O)O[C@H]1CCC=C2C=C[C@H](C)[C@H](CC[C@@H]3C[C@@H](O)CC(=O)O3)[C@H]21 | -0.56% (inactive) |
| O=C1CCC(c2ccc(-n3ccnc3)cc2)=NN1 | 0.912% (inactive) |
| Nc1cc(Cl)c(NC2=NCCN2)c(Cl)c1 | -0.635% (inactive) |
| C[C@@H]1C(=O)NC2=Nc3cccc(Cl)c3CN21 | -0.313% (inactive) |
| C[N+]1(CCCCC[N+]2(C)CCCC2)CCCC1 | -0.0218% (inactive) |
| CC(C)COC(=O)OCN1C(=O)CN(CCN2CC(=O)N(COC(=O)OCC(C)C)C(=O)C2)CC1=O | 3.12% (inactive) |
| O=C(O)c1cc2cc(Cc3cccnc3)ccc2o1 | 1.9% (inactive) |
| CNCCC=C1c2ccccc2CCc2ccccc21 | -0.349% (inactive) |
| C1CCc2nnnn2CC1 | -0.0209% (inactive) |
| N[C@@H](Cc1cnc[nH]1)C(=O)O | -0.0901% (inactive) |
| C[C@]12CC[C@@H]3c4ccc(O)cc4CC[C@H]3[C@@H]1CC[C@@H]2O | 0.19% (inactive) |
